In all, about 190,000 compounds went through this assay and about 1,300 (0.68%) were called active. Rule as the data show it: active = inhibition above about 50%; inactive = the rest. What follows is part of a selection rich in actives, with near analogues and random picks from the rest.
What follows are compounds tested against Mannose-6-phosphate isomerase (Homo sapiens) (UniProt P34949) (assay: MPI inhibition at elevated mannose 6-phosphate – biochemical, fluorescence intensity, high mannose 6-phosphate, primary screen (AID 1220)). Details: recombinant PMI enzyme, coupled fluorescence intensity; at 20 µM; hits give high values.
Mannose-6-phosphate isomerase (Homo sapiens), sequence (P34949 whole entry, looked up): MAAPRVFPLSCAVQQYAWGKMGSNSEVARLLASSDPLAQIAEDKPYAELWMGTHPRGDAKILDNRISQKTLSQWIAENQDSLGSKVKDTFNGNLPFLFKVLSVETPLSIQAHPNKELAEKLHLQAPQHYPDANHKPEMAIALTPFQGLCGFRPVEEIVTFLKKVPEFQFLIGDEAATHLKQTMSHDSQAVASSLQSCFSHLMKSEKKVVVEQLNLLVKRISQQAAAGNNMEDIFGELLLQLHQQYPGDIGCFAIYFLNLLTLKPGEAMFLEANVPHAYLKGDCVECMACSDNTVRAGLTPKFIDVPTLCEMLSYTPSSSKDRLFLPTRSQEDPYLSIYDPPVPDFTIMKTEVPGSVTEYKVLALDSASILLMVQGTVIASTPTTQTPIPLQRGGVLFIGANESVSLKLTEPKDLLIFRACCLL

inhibition, inactive:
CC(C)(C)C1=CC(=Nc2ccccc2N)C=C(C(C)(C)C)C1=O -7.5%
N#C/C(=C\c1cn(CCOc2ccccc2)c2ccccc12)C(=O)NCc1ccco1 -1.2%
COC(=O)CP(=O)(c1ccccc1)c1ccccc1 -5.8%
O=C1NC(=S)S/C1=C\c1ccc(SCc2ccco2)o1 7.7%
O=C(/C=C/c1ccc2c(c1)OCO2)NCCSCc1ccc(Cl)cc1Cl 12.8%
CCc1n[nH]c(=S)n1/N=C/c1cc(Br)c(OC)cc1OC -2.2%
CC(C)CCNC(=O)C(c1ccc(O)cc1)N(Cc1cccs1)C(=O)C1COc2ccccc2O1 (configuration not stated) 9.3%
CCOC(=O)c1ccccc1NC1OC(=O)c2ccccc21 (configuration not stated) 6.8%
Cc1cc(=O)oc(C)c1C(=O)OCC(=O)c1ccc2ccccc2c1 -11.8%
COc1ccc(C2C3C(=O)N(Cc4ccccc4)C(=O)C3ON2c2ccccc2)c(OC)c1OC (configuration not stated) 15%
Cc1ccc(NC(=S)Nc2ccc(S(=O)(=O)N3CCOCC3)cc2)cc1S(=O)(=O)N1CCOCC1 -1.2%
COc1ccc(C2=NN(C(=O)CSc3ncccn3)C(c3cccc(OC)c3OC)C2)cc1 (configuration not stated) 0.9%
CCCCCCCCNc1nc(Cl)nc(NCCN2CCOCC2)n1 -7.1%
C/C(=N/OCc1ccc(Br)cc1)c1ccccn1 1.2%
Cc1ccccc1Nc1nc(N)nc(CN2CCN(Cc3ccc4c(c3)OCO4)CC2)n1 -1.7%
COc1ccc(C2CC(=O)N3CN(c4ccccc4F)CSC3=C2C#N)cc1OC (configuration not stated) -0.4%
CC(=O)OCCNc1cc(Sc2nc3ccccc3[nH]2)c2nonc2c1[N+](=O)[O-] 26.1%
COc1ccc(CNC(=O)c2ccc(C(C)C)cc2)cc1 12.3%
CCCCC(CC)Cn1c2nc3ccccc3nc2c2c(=N)oc(C)nc21 (configuration not stated) -4.2%
COc1cc(CNc2ccc(N3CCOCC3)cc2)cc(Br)c1OC 9.3%
CSc1ccccc1NC(=O)CCn1c(=O)sc2ccccc21 -0.9%
O=C(CCCCn1c(=O)c2ccccc2n(CC(=O)Nc2cccc(F)c2)c1=O)NCc1ccco1 9.4%
O=C(CCNc1ccc(Cc2ccncc2)cc1)c1cccc([N+](=O)[O-])c1 47.7%
O=C(CCc1c[nH]c2ccccc12)NCc1ccco1 -5.8%
O=S(=O)(c1ccccc1)N1CCN=C1SCc1ccc(Cl)c(Cl)c1 -0.5%
Cc1c(Cc2ccccc2)sc(/N=C/c2c(O)ccc3ccccc23)c1C(N)=O 29.8%
CN(C)c1ccc(C(CNS(=O)(=O)c2ccc3ccccc3c2)c2c[nH]c3ccccc23)cc1 (configuration not stated) 13.6%
N#Cc1cc(Oc2ccccc2)c(-n2nnc3ccccc32)cc1C#N 3.1%
Cc1nn(-c2ccccc2)c2[nH]c(=O)c(CNCCN3CCOCC3)cc12 4.3%
CCOc1ccc(C(=O)CCNC(Cc2cnc[nH]2)C(=O)O)cc1 (configuration not stated) 3.4%
CCCCNC(=O)c1onc(CSc2ccccc2F)c1C(=O)O -0.1%
COc1ccc(/C=C(\C#N)c2nc3ccc(C)cc3[nH]2)cc1Oc1ccc(C(F)(F)F)cc1[N+](=O)[O-] 1.7%
Cc1cc(=O)oc(C)c1C(=O)OCC(=O)c1ccc(Cl)c(Cl)c1 3.4%
Cc1cccc(OCC(=O)Nc2ccc3nc(C)sc3c2)c1 -10.9%
CCOC(=O)C1=C(CSc2nc(CC)c(C)cc2C#N)OC(N)=C(C#N)C1c1ccccc1 (configuration not stated) 11.9%
COc1cccc(C2=NCCc3cc4c(cc32)OCO4)c1OC 1.3%
COc1cc2c(cc1NC(=O)CSc1ccccn1)oc1ccccc12 4.8%
CC(=O)Nc1cc(C(=O)N2CCCC2)ccc1S(=O)(=O)c1ccc(Cl)cc1 2.8%
CCOC(=O)c1nn(-c2ccc(F)cc2)c(C)c1C(C)=O -0.1%
CCOc1cc(NC(=S)NC)c(OCC)cc1NC(=O)c1ccco1 49.7%
COn1c(C)c(C(C)=O)c2c3no[n+]([O-])c3ccc21 8.2%
Nc1ncc(Br)cc1N=Cc1ccccc1 24.6%
O=[N+]([O-])c1cccnc1N1CCCCC1 10.7%
NC(=O)C1CCN(c2ncccc2[N+](=O)[O-])CC1 -3.3%
CCCCc1nnc(NC(=O)CSc2nc(=O)cc(N)n2-c2ccccc2)s1 0.8%
CCCC(CCC(=O)Nc1cc([N+](=O)[O-])ccc1O)C(=O)O (configuration not stated) 11%
CC(C)c1nccn1S(=O)(=O)c1cccc([N+](=O)[O-])c1 -2.8%
CN(Cc1ccc(F)cc1)C(=O)CCc1nnc(-c2ccccc2)o1 -0.8%
CCn1c(C)c(C(C)=O)c(N2CCN(c3ccccc3)CC2)nc1=S -20.8%
CC(=O)c1cc(N2CCOCC2)ccc1[N+](=O)[O-] 2.8%
O=[N+]([O-])c1cc(Br)c(O)c(C=Nc2ccc(N3CCOCC3)cc2)c1 40.2%
CCOC(=O)c1ccc(NCc2nc3ccccc3[nH]2)cc1 -1.4%

inhibition, active:
Oc1ccc(Cl)cc1N=Cc1sc2ccccc2c1Cl 55.5%
Cc1ccc(-n2c(C)cc(C(=O)COc3cccnc3[N+](=O)[O-])c2C)cc1 54.5%
O=[N+]([O-])c1ccc(-c2ccc(C=Nc3cccc4ccccc34)o2)cc1 70%
COc1cc(NCCCCCCCN)c2ncccc2c1 50.3%
Cc1cc(O)ccc1N/C=C1\CCCC1=O 54.1%
COc1ccc2nc(N3CCC(O)CC3)c(C#N)cc2c1 51.2%
NC1=Nc2cccc3cccc1c23 60%
C#CC(CC)(CC)NC(=O)Nc1ccccc1C(=O)OC 64.6%
CCOC(=O)c1nn(-c2ccc(C)c(C)c2)c(=O)c2c(N)scc12 54.4%
CC1=CC2(O)OCCN(CCO)C2=CC1=O (configuration not stated) 57.4%

Source: PubChem BioAssay AID1220 (Sanford-Burnham Center for Chemical Genomics, 2008)
